We go through 88 sequences from article PMC10668032, “Altered binding affinity of SIX1-Q177R correlates with enhanced WNT5A and WNT pathway effector expression in Wilms tumor”.

In all, about 33,000 sequences were measured (“e-score”: median about -0.053, highest 2% from about 0.38 on). Only a selection was taken, and the highest values are over-represented in it overall.

The test concerns the target T1, SIX1 homeodomain (reference allele) (human, UniProt Q15475 108-198).
T1 sequence: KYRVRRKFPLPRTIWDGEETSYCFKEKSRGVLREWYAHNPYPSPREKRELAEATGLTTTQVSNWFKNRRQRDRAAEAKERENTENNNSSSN
Description: universal protein binding microarray; Universal all-10-mer PBM (8x60K, AMADID 030236), 300 nM GST-tagged protein, Alexa Fluor 488 anti-GST; buffer, salt, pH and temperature not stated (as in Berger); high values mean tight binding. As to conditions: protein: ivt; tags: N-terminal GST; dsDNA, one strand shown. Put shortly: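 Binding was expressed as 8-mer E-scores calculated with the Universal PBM Analysis Suite. The GST-tagged homeodomains, made by in vitro transcription/translation, were applied in duplicate at 300 nM final concentration to universal 'all 10-mer' protein binding microarrays (8×60K format).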
Take ATCCCTTG: the binding signal turned out to be 0.271 ± 0.0326 E-score.

For the sequence CCTGGATA, the binding signal came out at 0.313 ± 0.0384 E-score.

As for CATCTATA, the binding signal is 0.251 ± 0.034 E-score.

On to TATATCGA, for which the binding signal was determined as 0.387 ± 0.0436 E-score.

As for ATGGGGTC, the binding signal turned out to be 0.168 ± 0.00238 E-score.

For GGGACACC, the binding signal came to 0.341 ± 0.0406 E-score.

As for ATAGCACA, the binding signal was determined as 0.169 ± 0.00707 E-score.

As to GTGTATCA, the binding signal came to 0.4623 ± 0.00404 E-score.

Turning to AGCGTATC, the binding signal stood at 0.411 ± 0.0267 E-score.

For AATCCATA, the binding signal was determined as 0.214 ± 0.0274 E-score.

Turning to GGATCGCA, the binding signal was 0.366 ± 0.0387 E-score.

For the sequence ATGTATTA, the binding signal came out at 0.241 ± 0.0485 E-score.

Consider ATATTCCC, for which the binding signal was 0.305 ± 0.0527 E-score.

TGGATCAA: the binding signal came out at 0.3057 ± 0.00301 E-score.

AGTGAGAC: the binding signal worked out at 0.198 ± 0.0551 E-score.

In the case of AAGATCGC, the binding signal came to 0.211 ± 0.00754 E-score.

As for ATCGGTGA, the binding signal came to 0.232 ± 0.0224 E-score.

On to GGATAGGA, for which the binding signal was determined as 0.28 ± 0.0103 E-score.

Regarding CGGTATAG, the binding signal was 0.216 ± 0.0268 E-score.

On to GACCCGGC, for which the binding signal turned out to be 0.183 ± 0.012 E-score.

As for CTAATATC, the binding signal turned out to be 0.339 ± 0.0352 E-score.

Consider ATGATCCG, for which the binding signal worked out at 0.452 ± 0.00636 E-score.

Turning to CTTAGATC, the binding signal came out at 0.158 ± 0.00598 E-score.

With ATAGTATC, the binding signal was determined as 0.426 ± 0.0263 E-score.

As to AATGATCT, the binding signal worked out at 0.369 ± 0.0567 E-score.

For CATACACG, the binding signal is 0.157 ± 0.0344 E-score.

On to CCGATCAC, for which the binding signal was 0.346 ± 0.0289 E-score.

Regarding GGATTGGA, the binding signal is 0.171 ± 0.00314 E-score.

CGGATAGA: the binding signal was 0.355 ± 0.012 E-score.

In the case of CGATCTTA, the binding signal stood at 0.197 ± 0.0344 E-score.

Consider ACTTGTAT, for which the binding signal is 0.246 ± 0.0178 E-score.

Consider ATCCAGTC, for which the binding signal stood at 0.179 ± 0.0594 E-score.

For CCGATCTC, the binding signal amounted to 0.316 ± 0.0192 E-score.

For AGTATACA, the binding signal turned out to be 0.294 ± 0.0103 E-score.

As for CGGTTATC, the binding signal worked out at 0.309 ± 0.0176 E-score.

As to AGGTATCA, the binding signal was 0.487 ± 0.00797 E-score.

Turning to ATATCCGC, the binding signal was 0.43 ± 0.0222 E-score.

Take AACACCCG: the binding signal turned out to be 0.304 ± 0.00694 E-score.

Consider CGGATTTA, for which the binding signal came to 0.196 ± 0.05 E-score.

On to GGGGACAC, for which the binding signal is 0.161 ± 0.0585 E-score.

With AGTATGAT, the binding signal is 0.2824 ± 0.000431 E-score.

On to GTAGATAC, for which the binding signal was determined as 0.289 ± 0.0214 E-score.

Turning to ATTGATCC, the binding signal stood at 0.406 ± 0.0164 E-score.

Turning to GGTGATCA, the binding signal turned out to be 0.315 ± 0.0247 E-score.

CTTTGATC: the binding signal was found to be 0.213 ± 0.0316 E-score.

Take ACGATATC: the binding signal turned out to be 0.454 ± 0.0379 E-score.

For AGGTATTG, the binding signal worked out at 0.29 ± 0.0429 E-score.

In the case of TGATCCAA, the binding signal was 0.324 ± 0.0147 E-score.

Take CCTACTCA: the binding signal was 0.161 ± 0.0165 E-score.

Turning to ACGATCCT, the binding signal is 0.347 ± 0.0269 E-score.

Turning to TAGATCCA, the binding signal came out at 0.227 ± 0.0321 E-score.

With ACTATACT, the binding signal was determined as 0.211 ± 0.0749 E-score.

Consider TATCGCCA, for which the binding signal came out at 0.36392 ± 0.000113 E-score.

For the sequence ACGATATG, the binding signal turned out to be 0.417 ± 0.0227 E-score.

With AGCGATAC, the binding signal was found to be 0.453 ± 0.01 E-score.

In the case of ATATCTGA, the binding signal came to 0.356 ± 0.0383 E-score.

Consider GGTATTCA, for which the binding signal is 0.3 ± 0.0073 E-score.

In the case of CGATACAC, the binding signal is 0.418 ± 0.0108 E-score.

Consider CATCTCAG, for which the binding signal stood at 0.227 ± 0.014 E-score.

For the sequence GACGTCTC, the binding signal stood at 0.163 ± 0.0364 E-score.

As to CATGTATC, the binding signal amounted to 0.403 ± 0.00743 E-score.

Consider AGACACCG, for which the binding signal was found to be 0.323 ± 0.0488 E-score.

For the sequence ATAGGATC, the binding signal was found to be 0.367 ± 0.0232 E-score.

As for GATACTAA, the binding signal was 0.362 ± 0.0288 E-score.

In the case of GAGCGATC, the binding signal was 0.279 ± 0.0379 E-score.

Turning to CATATAGA, the binding signal was 0.183 ± 0.00672 E-score.

In the case of AGATACGA, the binding signal was found to be 0.279 ± 0.0423 E-score.

On to GGTCATGA, for which the binding signal was 0.169 ± 0.033 E-score.

With ATGTATCG, the binding signal was found to be 0.38 ± 0.0144 E-score.

For GGATCGTA, the binding signal stood at 0.383 ± 0.00451 E-score.

For the sequence GGATCGAA, the binding signal is 0.267 ± 0.0826 E-score.

Regarding CGGATAAC, the binding signal is 0.339 ± 0.0303 E-score.

For AGATATCA, the binding signal turned out to be 0.451 ± 0.0439 E-score.

For the sequence CGATGACA, the binding signal is 0.18 ± 0.00711 E-score.

On to GTGCGATA, for which the binding signal was 0.36 ± 0.0111 E-score.

As to ACTGCTAT, the binding signal came to 0.177 ± 0.0391 E-score.

On to CTTACACC, for which the binding signal turned out to be 0.203 ± 0.0268 E-score.

Turning to ATATCAGA, the binding signal was 0.408 ± 0.0495 E-score.

CCTTGTGA: the binding signal stood at 0.164 ± 0.0725 E-score.

As for CATATTAC, the binding signal was determined as 0.219 ± 0.0138 E-score.

For the sequence GCCTGATA, the binding signal is 0.321 ± 0.0449 E-score.

Consider ATCTTGCA, for which the binding signal is 0.216 ± 0.0388 E-score.

In the case of AAATACGG, the binding signal came to 0.19 ± 0.0109 E-score.

Take ATCCGCTG: the binding signal came out at 0.305 ± 0.0121 E-score.

Turning to GTTCGATA, the binding signal is 0.324 ± 0.0131 E-score.

Take TCAATCCA: the binding signal was determined as 0.163 ± 0.0587 E-score.

On to CGTATTGA, for which the binding signal was determined as 0.23 ± 0.0207 E-score.

With ATAGTAGC, the binding signal turned out to be 0.187 ± 0.0294 E-score.
